From PubChem BioAssay
HT1080 IDH1KD tx: qHTS for induction of synthetic lethality in tumor cells producing 2HG: qHTS for the HT-1080-IDH1KD cell line. Potency, µM (highest dose often 46.1 µM), usual class: cytotoxic. HT-1080 IDH1 knockdown viability, ATP luminescence, 48 h. hit rate 2% among 360,000
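CellTiter-Glo luminescence after 48 h compound exposure at 37 degrees C of IDH1-knockdown HT-1080 cells in 5% FBS RPMI. %Activity scaled between DMSO wells and cell-free media wells, with curves fitted and assigned curve classes.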
MCF10A rerep: A quantitative high throughput screen for small molecules that induce DNA re-replication in MCF 10a normal breast cells | MCF 10A DNA re-replication, Hoechst nuclear intensity, 48 h | Potency, µM (top dose mostly 46.1 µM), most hits filed as activators | AID 624296, 2012 | hit rate 2.9% among 350,000; note: nearly all actives have a fitted effect of over 50% in size
HT1080-NT tox: qHTS for induction of synthetic lethality in tumor cells producing 2HG: qHTS for the HT-1080-NT fibrosarcoma cell line; HT-1080-NT fibrosarcoma viability, CellTiter-Glo ATP luminescence, 48 h; Potency, µM (highest dose often 46.1 µM), usual class: cytotoxic; hit rate 1.6% among 360,000; AID 686970, 2013;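 note: NT is the 2HG producing partner of a matched IDH1 knockdown line; nearly all actives have a fitted effect of over 55% in size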
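Viability by CellTiter-Glo luminescence after 48 h compound exposure at 37C of HT-1080-NT cells (750/well, RPMI, 5% FBS). % activity scaled between DMSO wells and medium-only wells, then curve-fitted and categorized by curve class.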
KB-3-1 tox: qHTS assay for MDR1-selective chemotherapeutics: Primary screen using the parental adenocarcinoma cell KB-3-1. Potency, µM (doses to about 46.1 µM), most hits filed as cytotoxic. AID 1347075, 2019. KB-3-1 viability, CellTiter-Glo ATP luminescence, 72 h. hit rate 1.4% among 400,000; note: nearly all actives have a fitted effect of over 60% in size
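Viability of parental KB-3-1 cells, measured by CellTiter-Glo luminescence, followed a 72 h incubation at 37 °C with pinned compounds in phenol-red-free DMEM containing 10% FBS.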
KB-V1 cytotox: qHTS assay for MDR1-selective chemotherapeutics: Primary screen using the drug-selected MDR subline cells KB-V1 | KB-V1 MDR cells viability, CellTiter-Glo, 72 h | Potency, µM (doses to about 46.1 µM), actives largely listed as cytotoxic | hit rate 3.4% among 400,000; note: nearly all actives have a fitted effect of over 60% in size
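KB-V1, DMEM (no phenol red) + 10% FBS; cpd pin-transferred, titration series; 72 h, 37 degrees C; CellTiter-Glo, luminescence. Data normalized, curve-fit.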
SW480 rerep: A quantitative high throughput screen for small molecules that induce DNA re-replication in SW480 colon adenocarcinoma cells | Potency, µM (doses to about 46.1 µM), usual class: activators | hit rate 1.8% among 340,000 | SW480 DNA re-replication, Hoechst DNA content imaging, 48 h | AID 624297, 2012; note: nearly all actives have a fitted effect of over 55% in size
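Per well, 250 cells were exposed to pinned compound for 48 hr. Nuclear DNA was visualised with Hoechst (40 min, 37 C) and total object intensity recorded by fluorescence scanning.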
Large screens that a line does not name were inactive. A selection: hits, their analogues and other compounds. The true share with any hit is near 7.9%. Calls come from the whole dose curve; as a rule, active = well fitted curve in the direction sought with a large enough effect; inconclusive = small, poorly fitted or top-dose-only effect, or another doubt; inactive = no such curve, though single readings can be large; an effect the other way counts as inactive or inconclusive.

COc1ccc(C(=O)c2ccc([N+](=O)[O-])cc2)cc1S(=O)(=O)N1CCC(C(=O)O)CC1	none
Cc1nc(C(F)(F)F)ccc1C(=O)N1CCC1(C)C(=O)NCc1cccs1 (stereo unspecified)	none (no result: MCF10A rerep, SW480 rerep)
CCC(C)c1ccc(S(=O)(=O)N2CCN(C(C)C(=O)NC3CCCC3)CC2)cc1 (stereo unspecified)	KB-V1 cytotox 5.8µM
COc1cccc(N2CCN(C(=O)c3cc(C)oc3C)CC2)c1	HT1080 IDH1KD tx inconclusive, MCF10A rerep inconclusive, HT1080-NT tox inconclusive, KB-3-1 tox 23µM, KB-V1 cytotox 15µM, SW480 rerep inconclusive
COc1ccccc1CNC(=O)COC(=O)C1CCN(c2ccc(C(F)(F)F)cn2)CC1	SW480 rerep 4.6µM
NS(=O)(=O)c1cc2c(cc1C(F)(F)F)N[C@H](Cc1ccccc1)NS2(=O)=O	none (no result: HT1080 IDH1KD tx, HT1080-NT tox, KB-3-1 tox, KB-V1 cytotox)
Cc1ccc(N2N=C(c3ccc(F)cc3)CC2c2ccco2)cc1 (stereo unspecified)	MCF10A rerep 5.8µM, SW480 rerep inconclusive
CCCCn1cc2c(c1-c1ccccc1Br)c(=O)n(C)c(=O)n2C	none (no result: HT1080 IDH1KD tx, MCF10A rerep, HT1080-NT tox, SW480 rerep)
C=CCN(CC=C)S(=O)(=O)c1ccc2nc(NC(=O)C3CCCO3)sc2c1 (stereo unspecified)	HT1080 IDH1KD tx inconclusive, MCF10A rerep inconclusive, HT1080-NT tox inconclusive, KB-3-1 tox inconclusive, KB-V1 cytotox 8.2µM, SW480 rerep inconclusive
O=C(Cc1ccc(Cl)cc1)Nc1cccc(-c2nnc(-c3ccco3)o2)c1	HT1080 IDH1KD tx inconclusive, HT1080-NT tox inconclusive, KB-3-1 tox inconclusive, KB-V1 cytotox 0.58µM
CCCCNC(=O)c1cnn2c(C)c(Cc3c(F)cccc3Cl)c(C)nc12	none (no result: HT1080 IDH1KD tx, MCF10A rerep, HT1080-NT tox, SW480 rerep)
Cn1c(C(=O)N(Cc2ccccc2)Cc2cccs2)cc2sccc21	MCF10A rerep 16µM, KB-V1 cytotox 15µM
Cc1nn(C)c(Cl)c1S(=O)(=O)N1CCC(CO)(CCc2ccccc2)CC1	HT1080 IDH1KD tx inconclusive, KB-3-1 tox inconclusive, KB-V1 cytotox 23.1µM
CCOC(=O)/C=C/C(=O)OCC(=O)Nc1ccc(Cl)cn1	MCF10A rerep 21µM
CCCCCCCCCCS(=O)(=O)N/N=C/c1ccccc1OC	HT1080 IDH1KD tx inconclusive, MCF10A rerep 18.4µM, HT1080-NT tox inconclusive
O=C(Nc1c(C(=O)c2ccccc2)oc2ccccc12)c1ccc(F)cc1	none (no result: HT1080 IDH1KD tx, MCF10A rerep, HT1080-NT tox, SW480 rerep)
CN(C)c1ccc(NC(=S)Nc2ccc3c(c2)c(=O)n(C)n3-c2ccc(C(C)(C)C)cc2)cc1	HT1080 IDH1KD tx 18µM, HT1080-NT tox inconclusive (no result: MCF10A rerep, SW480 rerep)
COc1ccc2c(CNCc3cccs3)c(C(=O)O)n(Cc3ccccc3F)c2c1	none (no result: HT1080 IDH1KD tx, MCF10A rerep, HT1080-NT tox, SW480 rerep)
Cc1ccc(Cn2c(=N)c(C(=O)NCCN3CCOCC3)cc3c(=O)n4ccccc4nc32)cc1	MCF10A rerep 0.58µM, SW480 rerep inconclusive
CN1CN(C)C(c2ccncc2)=C1c1ccncc1	none
Cc1cccc(-c2nc(CN3CCN(Cc4cccc(F)c4)CC3)c(C)o2)c1	MCF10A rerep inconclusive
COc1cc(NC(=O)CSc2nnc3c(n2)[nH]c2ccc(OC)cc23)cc(OC)c1	none (no result: MCF10A rerep, KB-3-1 tox, KB-V1 cytotox, SW480 rerep)
O=C(NC(Cc1c[nH]c2ccccc12)C(=O)Nc1ccc(F)c([N+](=O)[O-])c1)c1cccs1 (stereo unspecified)	HT1080 IDH1KD tx inconclusive, MCF10A rerep inconclusive, HT1080-NT tox inconclusive, KB-3-1 tox inconclusive, KB-V1 cytotox 6.5µM, SW480 rerep inconclusive
Cc1cccc(N2CCN(C(=O)CC(NC(=O)c3ccccc3)c3ccccc3)CC2C)c1 (stereo unspecified)	KB-3-1 tox inconclusive, KB-V1 cytotox 3.7µM
CC(C)(C)c1nc(-c2ccccc2)nc2c1OCCC2	MCF10A rerep 26µM, KB-V1 cytotox inconclusive
COc1cccc(/C=N/n2nnnc2N)c1OCC#N	none
CCN(CC(=O)NC(=O)NCc1ccccc1)Cc1ccccc1	SW480 rerep inconclusive
COC(=O)C1(c2ccccc2)NC(c2cccs2)C2C(=O)N(c3ccccc3)C(=O)C21 (stereo unspecified)	KB-3-1 tox inconclusive, KB-V1 cytotox 23µM
O=CC1=C(c2ccccc2)Oc2ccccc2O1	HT1080 IDH1KD tx 16µM, MCF10A rerep inconclusive, HT1080-NT tox inconclusive, KB-3-1 tox inconclusive, KB-V1 cytotox inconclusive, SW480 rerep inconclusive
O=C(Cn1cc(S(=O)(=O)N2CCN(c3ccccc3F)CC2)c2ccccc2c1=O)Nc1cccc(C(F)(F)F)c1	none (no result: HT1080 IDH1KD tx, MCF10A rerep, HT1080-NT tox, SW480 rerep)
Cc1c(Cl)cccc1NC(=S)NCCc1ccc(Cl)cc1	HT1080 IDH1KD tx inconclusive, HT1080-NT tox inconclusive, KB-3-1 tox inconclusive, SW480 rerep 13µM
CC(Sc1nnc(N)s1)C(=O)Nc1ccc2c(c1)OCCO2 (stereo unspecified)	none
O=C(NCC(c1ccco1)N1CCCCC1)c1cccc(NS(=O)(=O)c2ccc(Br)cc2)c1 (stereo unspecified)	MCF10A rerep 18µM, KB-V1 cytotox inconclusive
CCCCNC(=S)N/N=C/c1cccc(OCC)c1O	none
Cc1ccnc(NC(=O)N2CCN(c3cccc(C(F)(F)F)c3)CC2)c1	KB-V1 cytotox inconclusive (no result: HT1080 IDH1KD tx, MCF10A rerep, HT1080-NT tox, SW480 rerep)
CCOP(=O)(OCC)C(NC(C)=O)C(=O)c1ccccc1 (stereo unspecified)	KB-V1 cytotox inconclusive
COC(=O)[C@@]1(Cc2ccc(F)cc2)[C@H]2c3cc(C(=O)N4CCCC4)n(CCCNc4ncc(C(F)(F)F)cc4Cl)c3C[C@H]2CN1C(=O)c1ccccc1	MCF10A rerep 5.8µM, SW480 rerep inconclusive
COc1ccccc1NC(=O)c1csc2c1CCCC2	KB-V1 cytotox 16.4µM
